# Test results taken from ChEMBL document CHEMBL3988442, “University of Dundee, Small-Polar-MMV Screening Library” (2021).
# Hit rate of the full screen: of about 69,000 compounds, about 1,000 (1.4%) showed an effect of 50% or more. Only a selection was taken, and strong results are over-represented in it overall.
# System: Leishmania donovani
# Test: Leishmania intramacrophage assay
# Type: functional, organism-based
# Set-up: scale not given: in the data most compounds retested in dose-response had high values
smiles,measurement,setting,value
Cc1cnn(C2CN(CCOc3cccc(C#N)c3)C2)c1,Percent Effect,"30.3 µM, […]",0.4339%
COc1ccc(C2CCCN2c2cnccn2)c(OC)c1 (configuration not stated),Percent Effect,"30.3 µM, […]",20.05%
COc1ccc(C2CCCN2c2ccnc(C)c2Cl)c(OC)c1 (configuration not stated),Percent Effect,"30.3 µM, […]",54.95%
COc1ccc(C2CCCN2c2nnc(C)s2)c(OC)c1 (configuration not stated),Percent Effect,"30.3 µM, […]",1.461%
CCOc1ccc(CNCCCn2ccnc2)cc1Cl.Cl.Cl,Percent Effect,"30.3 µM, […]",68.16%
CCOc1cc(CNCCCn2ccnc2)cc(Cl)c1OCC,Percent Effect,"30.3 µM, […]",81.44%
CCOc1cc(CNCCCn2ccnc2)cc(Cl)c1OC,Percent Effect,"30.3 µM, […]",37.96%
CCOc1ccc(CNCCCn2ccnc2)cc1Br,Percent Effect,"30 µM, 30.03 µM",80.37%
CCOc1ccc(NC(=O)N2CCC(n3cncn3)CC2)cc1Cl,Percent Effect,"30.3 µM, […]",-3.205%
COCCCn1ccc(NC(=O)NCCCn2ccnc2)n1,Percent Effect,"30.3 µM, […]",2.018%
COc1ccc(C(=O)NCCCn2ccnc2)c(OC)n1,Percent Effect,"30 µM, 30.03 µM",10.91%
COc1cc(CNCCn2ccnc2)cc2c1OCO2.Cl,Percent Effect,"30.3 µM, […]",27.41%
CCOc1ccc(CNCCCn2ccnc2)cc1OC,Percent Effect,"30.3 µM, […]",3.86%
CN(C)C(=O)COCc1nn(C)c2c1CCN(Cc1ccco1)C2.O=C(O)C(F)(F)F,Percent Effect,"30.3 µM, […]",23.44%
O=C(NCC(F)F)c1ccc(S(=O)(=O)N2CCCC(O)C2)cc1 (configuration not stated),Percent Effect,"30.3 µM, […]",15.51%
CN(C)Cc1ccc(C(=O)N2CCCC(n3cccn3)C2)cc1 (configuration not stated),Percent Effect,"30.3 µM, […]",-1.565%
Cc1nn(C)c(N(C)C)c1CNC1CCc2c(Cl)cccc21.Cl (configuration not stated),Percent Effect,30 µM,34.54%
O=C([C@@H](O)Cc1ccccc1)N1CCCn2cncc2C1,Percent Effect,"30.3 µM, […]",13.9%
Cn1ccc(C(=O)Nc2nc(-c3ccc4c(c3)CCO4)cs2)cc1=O,Percent Effect,"30.3 µM, […]",32.33%
O=C(O)C(F)(F)F.O=C(c1ccc(F)cc1)N1C[C@@H]2COC[C@]2(COc2cccnc2)C1,Percent Effect,"30.3 µM, […]",16.14%
O=C(O)C(F)(F)F.O=C(c1cc(C2CC2)on1)N1C[C@@H]2COC[C@]2(COc2cccnc2)C1,Percent Effect,"30.3 µM, […]",50.64%
O=C(COc1ccccc1)N1C[C@@H]2COC[C@]2(COc2cccnc2)C1.O=C(O)C(F)(F)F,Percent Effect,"30.3 µM, […]",29.31%
CC(C)(C)c1cc(CN2C[C@H]3CC[C@@H]2CN(Cc2ccccn2)C3)n[nH]1,Percent Effect,"30.3 µM, […]",4.97%
CC(C)N(C)S(=O)(=O)N(Cc1cccs1)CC1CCCO1 (configuration not stated),Percent Effect,"30.3 µM, […]",-50.49%
CC(C)c1nc(CNc2ccc(CNS(C)(=O)=O)cc2)cs1,Percent Effect,"30.3 µM, […]",21.12%
CC(C)c1cc(NCc2csc(C(C)C)n2)nc(N)n1,Percent Effect,"30.3 µM, […]",50.61%
CC(C)c1cc(NCc2csc(N(C)C)n2)nc(N)n1,Percent Effect,"30.3 µM, […]",41.43%
Cn1cc(CN2CCCC3(CCN(C(=O)c4ccccn4)C3)C2)cn1.O=C(O)C(F)(F)F.O=C(O)C(F)(F)F.O=C(O)C(F)(F)F (configuration not stated),Percent Effect,"30.3 µM, […]",77.43%
O=C(O)C(F)(F)F.O=C(c1ccccn1)N1CCC2(CCCN(c3nncs3)C2)C1 (configuration not stated),Percent Effect,"30.3 µM, […]",54.23%
O=C(O)C(F)(F)F.O=C(c1ccco1)N1CCCC2(CCN(c3nncs3)C2)C1 (configuration not stated),Percent Effect,"30.3 µM, […]",36.42%
Cc1cccc(CN2CCC3(CCCN(Cc4cnn(C)c4)C3)C2)n1.O=C(O)C(F)(F)F.O=C(O)C(F)(F)F (configuration not stated),Percent Effect,"30.3 µM, […]",37.49%
Cn1cc(CN2CCC3(CCCN(Cc4ccccn4)C3)CC2)cn1,Percent Effect,"30 µM, 30.03 µM",51.96%
Cn1cc(CN2CCC3(CC2)CCN(Cc2ccccn2)CC3)cn1,Percent Effect,"30.3 µM, […]",-5.313%
Cn1cc(CN2CCCC3(CCN(C(=O)c4cnccn4)C3)C2)cn1.O=C(O)C(F)(F)F.O=C(O)C(F)(F)F (configuration not stated),Percent Effect,"30.3 µM, […]",26.24%
Cn1cc(CN2CCCC23CCN(C(=O)c2ccccn2)CC3)cn1.O=C(O)C(F)(F)F,Percent Effect,"30.3 µM, […]",-2.86%
Cc1cnc(C(=O)N2CCC3(CCCN(c4nncs4)C3)C2)cn1 (configuration not stated),Percent Effect,"30.3 µM, […]",29.83%
CCOc1ccc(NC(=O)N(C)Cc2cnn(C)c2)c(C)c1,Percent Effect,"30.3 µM, […]",28.5%
CC(C)N1CCO[C@H]2CN(C(=O)c3ccoc3)C[C@H]21.O=C(O)C(F)(F)F,Percent Effect,"30 µM, 30.03 µM",-20.99%
Cn1cnc2c1C(COCc1cccnc1)N(Cc1ccccn1)CC2 (configuration not stated),Percent Effect,"30 µM, 30.03 µM",6.459%
CC(C)(C)c1n[nH]c(C2CN(Cc3nnc(C4CCC4)o3)CCO2)n1 (configuration not stated),Percent Effect,30 µM,11.21%
CCN(C)c1ncnc2c1CCN(Cc1ccncc1)CC2.O=C(O)C(F)(F)F.O=C(O)C(F)(F)F.O=C(O)C(F)(F)F,Percent Effect,"30.3 µM, […]",31.79%
CCn1cc(CN(C)S(=O)(=O)c2ccccc2)cn1,Percent Effect,"30.3 µM, […]",11.15%
CCn1cc(CN(C)S(=O)(=O)c2cnn(C)c2)cn1,Percent Effect,"30.3 µM, […]",50.44%
CCn1cc(CN(C)S(=O)(=O)c2ccc(Cl)cc2)cn1,Percent Effect,"30 µM, 30.03 µM",2.361%
C[C@@H]1CN(Cc2ccoc2)C[C@]12CCN(CC(=O)N(C)C)C2=O.O=C(O)C(F)(F)F,Percent Effect,"30.3 µM, […]",1.993%
NC(=O)c1ccnc(N2CCCC(CO)(Cc3ccc(F)cc3)C2)c1 (configuration not stated),Percent Effect,"30.3 µM, […]",16.75%
O=S(=O)(CCCN1CCOC(Cn2cccn2)C1)c1ccccc1 (configuration not stated),Percent Effect,"30.3 µM, […]",8.687%
Cc1noc([C@H]2COC[C@H]3CN(C(=O)Cc4cccc(F)c4)C[C@H]32)n1,Percent Effect,"30.3 µM, […]",29.86%
Cc1noc(C)c1CN(C)C(=O)c1ccc(O)nc1,Percent Effect,30 µM,24.33%
Cc1noc(C)c1CN(C)C(=O)c1cnc(C2CC2)nc1O,Percent Effect,"30.3 µM, […]",65.78%
Cc1noc(C)c1CN(C)C(=O)c1ccc(NC2CC2)nc1,Percent Effect,"30 µM, 30.03 µM",24.65%
CCOC(=O)N1C[C@H]2CC[C@@H]1CN(Cc1ccccc1)C2,Percent Effect,"30.3 µM, […]",27.53%
O=C(CSc1ccccc1)N1C[C@H]2CC[C@@H]1CN(Cc1ccncc1)C2,Percent Effect,"30.3 µM, […]",14.29%
CSCC(=O)N1C[C@H]2CC[C@@H]1CN(Cc1ccccc1)C2,Percent Effect,"30 µM, 30.03 µM",50.94%
O=C(CC(F)(F)F)N1C[C@H]2CC[C@@H]1CN(Cc1ccccc1)C2,Percent Effect,"30.3 µM, […]",17.26%
O=C(CSc1ccncc1)N1C[C@H]2CC[C@@H]1CN(Cc1cccnc1)C2,Percent Effect,"30 µM, 30.03 µM",35.98%
O=C(CSc1ncccn1)N1C[C@H]2CC[C@@H]1CN(Cc1ccncc1)C2,Percent Effect,"30 µM, 30.03 µM",54.88%
[O-][S+](Cc1c(F)cccc1Cl)Cc1nnnn1C1CC1 (configuration not stated),Percent Effect,"30.3 µM, […]",-31.87%
COCCC(C)NC(=O)c1cc(Br)c2c(c1)OCCO2 (configuration not stated),Percent Effect,30 µM,12.78%
Cc1nc(COc2cccc(C#N)c2)no1,Percent Effect,"30 µM, 30.03 µM",-12.6%
Cc1n[nH]c(C2CN(CC(=O)NCCc3ccccc3C)CCO2)n1 (configuration not stated),Percent Effect,"30.3 µM, […]",-38.97%
CCCc1cncnc1N1CCC(NCc2cc3ccccc3[nH]2)CC1,Percent Effect,"30.3 µM, […]",84.37%
CCCc1cncnc1N1CCC(NCc2ccc(O)cc2)CC1,Percent Effect,"30.3 µM, […]",-3.143%
CCCc1cncnc1N1CCC(NCc2ccncc2)CC1,Percent Effect,"30.3 µM, […]",-13.54%
CC(=O)N1CCN(c2cc(C3CN(C(C)=O)CCO3)nc(C)n2)CC1 (configuration not stated),Percent Effect,"30.3 µM, […]",2.386%
CC(C)c1ccc(C#N)c(N2CC(C)(C)[C@@](C)(O)C2)n1,Percent Effect,"30.3 µM, […]",3.251%
Cc1cc(C)n(CC2CN(CCOc3ccccc3C#N)CCO2)n1 (configuration not stated),Percent Effect,30 µM,10.79%
CCn1ncc2c1C(COC)CN(Cc1ccc(F)cc1)C2.O=C(O)C(F)(F)F.O=C(O)C(F)(F)F (configuration not stated),Percent Effect,"30.3 µM, […]",-25.2%
COCC1CN(c2ncc(F)cn2)Cc2cnn(C)c21.O=C(O)C(F)(F)F.O=C(O)C(F)(F)F (configuration not stated),Percent Effect,"30.3 µM, […]",22.2%
CCn1ncc2c1C(COC)CN(c1ncc(F)cn1)C2.O=C(O)C(F)(F)F.O=C(O)C(F)(F)F (configuration not stated),Percent Effect,"30.3 µM, […]",50.28%
CCOC1COC2(CCN(S(=O)(=O)c3cccc(C)c3)CC2)C1 (configuration not stated),Percent Effect,"30.3 µM, […]",23.7%
COC1COC2(CCN(S(=O)(=O)c3ccc(F)cc3)CC2)C1 (configuration not stated),Percent Effect,"30.3 µM, […]",5.953%
Cc1cccc(S(=O)(=O)N2CCC3(CC2)CC(N(C)C)CO3)c1 (configuration not stated),Percent Effect,"30.3 µM, […]",50.39%
CCOC1COC2(CCN(S(=O)(=O)c3ccc(F)cc3)CC2)C1 (configuration not stated),Percent Effect,"30.3 µM, […]",12.78%
CN(C)C1COC2(CCN(S(=O)(=O)c3ccc(F)cc3)CC2)C1.O=C(O)C(F)(F)F (configuration not stated),Percent Effect,"30.3 µM, […]",52.86%
CCOC1COC2(CCN(S(=O)(=O)c3cccc(F)c3)CC2)C1 (configuration not stated),Percent Effect,"30 µM, 30.03 µM",-15.08%
CC(Oc1ccccc1C#N)C(=O)NC1CC1 (configuration not stated),Percent Effect,"30.3 µM, […]",8.957%
Cc1cnn(C2CN(c3nc(C)cc(N(C)C)n3)C2)c1,Percent Effect,"30.3 µM, […]",24.16%
CC1CCN(CC(=O)N(C)CCc2noc(C3CC3)n2)C1=O (configuration not stated),Percent Effect,"30.3 µM, […]",26.42%
CN(Cc1noc2c1CCCC2)C(=O)CN1C(=O)COc2ccccc21,Percent Effect,"30.3 µM, […]",18.25%
CN(CCc1noc(C2CC2)n1)C(=O)CN1C(=O)COc2ccccc21,Percent Effect,"30.3 µM, […]",99.57%
CC(C)Oc1ncccc1CNC(=O)c1ccccn1,Percent Effect,"30.3 µM, […]",-8.458%
CN(Cc1ccc(F)c(F)c1)Cc1cc2c(cc1Br)OCCO2,Percent Effect,"30.3 µM, […]",17.19%
c1cc(CNCC2Cn3nncc3CO2)ccn1 (configuration not stated),Percent Effect,"30.3 µM, […]",1.96%
c1coc(CNCC2Cn3nncc3CO2)c1 (configuration not stated),Percent Effect,"30.3 µM, […]",55.14%
Cc1ccc(CNCC2Cn3nncc3CO2)o1 (configuration not stated),Percent Effect,"30.3 µM, […]",8.133%
CCNc1ccnc(NCC2(N(C)C)CCOCC2)n1,Percent Effect,"30.3 µM, […]",31.76%
CCc1ncc(C(=O)N2CC(Oc3ccccc3Cl)C2)cn1,Percent Effect,"30.3 µM, […]",18.16%
COCCN1C[C@H]2CCN(C(=O)c3cc(C)on3)CC[C@H]2S1(=O)=O,Percent Effect,"30.3 µM, […]",-11.97%
Cc1ccc(CNC(=O)NCc2csc(C)n2)cn1,Percent Effect,"30 µM, 30.03 µM",22.66%
Cc1nnc2n1CCN(CCCS(=O)(=O)c1ccccc1)C2,Percent Effect,"30.3 µM, […]",27.12%
CCN(CC)c1ncnc2c1CCN(CC1CCOCC1)CC2.O=C(O)C(F)(F)F,Percent Effect,"30.3 µM, […]",50.25%
CN(C)c1ncnc2c1CCN(CC1CCOCC1)CC2.O=C(O)C(F)(F)F,Percent Effect,"30.3 µM, […]",3.553%
CCN(C)c1ncnc2c1CCN(CC1CCOC1)CC2.O=C(O)C(F)(F)F (configuration not stated),Percent Effect,"30.3 µM, […]",-1.105%
Cc1ccc(CN2CCn3c(CNS(C)(=O)=O)nnc3C2)s1,Percent Effect,"30.3 µM, […]",21.51%
COc1cc(OC)nc(N2CCC3(CC2)OCCCC3O)n1 (configuration not stated),Percent Effect,"30.3 µM, […]",12.31%
c1cc(-c2ccc(CN3CCCC4(CCNC4)C3)s2)[nH]n1 (configuration not stated),Percent Effect,"30.3 µM, […]",24.83%
